This is an account of results in PubChem BioAssay (NCATS).

Each structure is given as a SMILES string. Unmarked numbers belong to inactive results. Active and inactive are the calls of the source. The rule behind the calls is not given here.

The subject of this assay is HIV-1 nucleocapsid protein NCp7 (binding to TG oligonucleotide). The assay is described as follows: HIV Nucleocapsid (AID 346).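 Note: potency is for inhibitors that block NC binding and lower polarization.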 The following applies: HIV-1 NC / fluorescein-TGTGTGTG probe, fluorescence polarization. In outline:
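Fluorescence polarization readout: labelled TG4xF oligo (10 nM) with 100 nM nucleocapsid protein, high-salt (250mM NaCl) Hepes pH 7.5 buffer containing zinc and fresh reducing agents. Compounds added by pin tool; incubation 1 hr, room temperature.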
(Polarisation of emitted light reports the rotation of a fluorescent probe.)
Potency is the fitted concentration of half-maximal effect.

With `CN1CCCC2(CCN(S(=O)(=O)c3ccccc3)CC2)C1`, the Potency is more than 20 µM.
On to `COc1ccccc1CNc1nc(-c2cccc(NS(C)(=O)=O)c2)nc2ccccc12`, for which the Potency was more than 20 µM.
Consider `CN(C)c1ncc2nc(-c3cn(C)c4ccccc34)c(=O)n(C[C@H]3CCCO3)c2n1`, for which the Potency was more than 20 µM.
The result for `COc1ccccc1CN1CC[C@@]2(CCCN(C(=O)c3cnccn3)C2)C1` reads more than 20 µM.
For the molecule `Cc1nc2cncnc2n(Cc2ccc(F)cc2)c1=O`, the Potency was more than 20 µM.
Turning to `CN(C)c1ncc2nc(-c3ccc(F)cc3)c(=O)n(C3CC3)c2n1`, the Potency is more than 4 µM.
In the case of `O=c1c(-c2cccs2)nc2cnc(Nc3ccccc3)nc2n1C[C@H]1CCCO1` it was 4.11 µM (active); in that of `N#CCCn1c(=O)c(-c2cccc(C#N)c2)nc2cnc(Oc3ccccc3)nc21`, more than 20 µM.
With `O=c1c(-c2ccc(F)cc2)nc2cnc(N3CCOCC3)nc2n1-c1ccccc1`, the Potency is more than 20 µM.
In the case of `COCCNc1nc(-c2cccc(OC)c2)nc2ccccc12`, the Potency was more than 20 µM.
In the case of `FC(F)(F)c1ccccc1-c1nc(Nc2ccncc2)c2ccccc2n1` it was more than 20 µM; in that of `Cn1cccc1C(=O)N1CCC2(CC1)CCN(c1ccccn1)CC2`, more than 20 µM; in that of `CN(C)c1ncc2nc(-c3ccc(Cl)cc3)c(=O)n(Cc3cccs3)c2n1`, more than 4 µM.
On to `CNc1nc(-c2ccoc2)nc2ccccc12`, for which the Potency is more than 20 µM.
The result for `COc1ccccc1CNc1nc(-c2c(C)noc2C)nc2ccccc12` reads more than 20 µM.
Take `COc1ccccc1-c1nc(NCCNC(C)=O)c2ccccc2n1`: the Potency is more than 20 µM.
In the case of `c1csc(CNc2ncncc2-c2ccoc2)c1` it was more than 20 µM.
As for `COc1ncc2nc(C)c(=O)n(Cc3ccc(F)cc3)c2n1`, the Potency was more than 20 µM.
Take `COCC(=O)N1CCC[C@@]2(CCN(c3ccncc3)C2)C1`: the Potency is more than 20 µM.
Consider `COc1ccc2[nH]cc(CCNc3nc(-c4ccccc4CN(C)C)nc4ccccc34)c2c1`, for which the Potency is more than 20 µM.
In the case of `O=c1c(-c2ccc(F)cc2)nc2cnc(Oc3cccc(Cl)c3)nc2n1C[C@H]1CCCO1` it was more than 20 µM.
For `COCCn1c(=O)cnc2cnc(N(C)C)nc21`, the Potency was more than 20 µM.
In the case of `CN(C)C(=O)c1ccc(-c2cc(NCc3ccccc3)ncn2)cc1` it was more than 20 µM; in that of `CN(C)C(=O)c1ccc(-c2cncnc2-n2ccnc2)cc1`, more than 20 µM.
In the case of `Cc1noc(C)c1C(=O)N1CCC2(CC1)CN(c1ncccn1)C2` it was more than 20 µM.
Turning to `CCNc1ncc2nc(-c3cc(F)cc(F)c3)c(=O)n(-c3ccc(OC)cc3)c2n1`, the Potency is more than 4 µM.
Regarding `COC(=O)N1CCC2(CC1)CCN(c1ccccn1)CC2`, the Potency was more than 20 µM.
Consider `COc1ccc(-c2nc3cnc(N(C)C)nc3n(C[C@H]3CCCO3)c2=O)cc1`, for which the Potency is more than 20 µM.
In the case of `COc1ccccc1CNc1ccnc(-c2ccoc2)n1` it was more than 20 µM.
For the molecule `Cc1noc(C)c1C(=O)N1CCC[C@@]2(CCN(c3ccccc3)C2)C1`, the Potency is more than 20 µM.
In the case of `COc1ccc(-c2nc3cnc(N4CCOCC4)nc3n(C3CC3)c2=O)cc1` it was more than 20 µM.
For `O=C(c1cccc(F)c1)N1CCC[C@@]2(CCN(C(c3ccccc3)c3ccccc3)C2)C1`, the Potency was more than 20 µM.
For `CN(C)c1ncc2nc(CCc3ccccc3)c(=O)n(C3CC3)c2n1`, the Potency was more than 20 µM.
In the case of `COc1ccc(C(=O)N2CCC[C@@]3(CCN(Cc4ccc(C#N)cc4)C3)C2)cc1` it was more than 20 µM.
In the case of `COC(=O)N1CCC2(CC1)CCN(C(c1ccccc1)c1ccccc1)CC2` it was more than 20 µM; in that of `COCCn1c(=O)c(-c2cn(C)c3ccccc23)nc2cnc(Oc3ccccc3)nc21`, more than 20 µM; in that of `Cc1cccc(CNc2ccnc(-c3cccc(C#N)c3)n2)c1`, more than 20 µM.
The result for `COc1ccc(Oc2ncc3nc(-c4cc(F)cc(F)c4)c(=O)n(C[C@H]4CCCO4)c3n2)cc1` reads more than 20 µM.
As to `O=C(c1csnn1)N1CCC[C@@]2(CCN(Cc3cc(C(F)(F)F)cc(C(F)(F)F)c3)C2)C1`, the Potency was more than 20 µM.
In the case of `COCCNc1ccnc(-c2ccccc2C(F)(F)F)n1` it was more than 20 µM; in that of `O=c1c(CCc2ccccc2)nc2cnc(N3CCNCC3)nc2n1CCc1ccccc1`, more than 20 µM.
The result for `CC(=O)N1CCC2(CC1)CN(Cc1cc(C(F)(F)F)cc(C(F)(F)F)c1)C2` reads more than 20 µM.
For the molecule `Cc1noc(C)c1-c1nccc(-n2ccnc2)n1`, the Potency is more than 20 µM.
The result for `COc1ccc(NC(=O)N2CCC3(CC2)CCN(C(=O)c2ccncc2)CC3)cc1` reads more than 20 µM; that for `c1ccc(Nc2nc(-c3ccoc3)nc3ccccc23)cc1`, more than 20 µM.
The result for `c1csc(CNc2cc(-c3ccoc3)ncn2)c1` reads more than 20 µM.
For `N#CCCn1c(=O)cnc2cnc(Oc3ccccc3)nc21`, the Potency was more than 20 µM.
In the case of `O=S(=O)(c1ccccc1)N1CCC2(CCCN(Cc3cc(C(F)(F)F)cc(C(F)(F)F)c3)C2)CC1` it was more than 20 µM.
The result for `O=C(c1csnn1)N1CCC2(CC1)CN(c1ccccn1)C2` reads more than 20 µM; that for `CNc1nc(-c2cccnc2)nc2ccccc12`, more than 20 µM.
In the case of `Cc1noc(C)c1-c1nc(NCc2ccccc2)c2ccccc2n1` it was more than 20 µM; in that of `Cc1cnc(CNc2cc(-c3ccc(N(C)C)cc3)ncn2)cn1`, more than 20 µM; in that of `COCC(=O)N1CCC2(CC1)CN(Cc1ccccc1OC)C2`, more than 20 µM.
Consider `Cn1cccc1C(=O)N1CCC2(CCN(C(=O)Nc3cccc(F)c3)CC2)CC1`, for which the Potency was more than 20 µM.
For `O=C(c1cccc(F)c1)N1CCC2(CCN(Cc3cc(C(F)(F)F)cc(C(F)(F)F)c3)CC2)CC1`, the Potency is more than 20 µM.
Take `COC(=O)N1CCC2(CC1)CN(C(=O)Nc1ccc(OC)cc1)C2`: the Potency is more than 20 µM.
The result for `CN1CCN(c2ccnc(-c3ccoc3)n2)CC1` reads more than 20 µM; that for `Cc1cccc(CNc2nc(-c3ccoc3)nc3ccccc23)c1`, more than 20 µM.
The result for `COc1ccc(-n2c(=O)c(-c3ccc(Cl)cc3)nc3cnc(N4CCOCC4)nc32)cc1` reads more than 20 µM.
The result for `CC(C)CN1CCC2(CC1)CCN(C(=O)c1cnccn1)CC2` reads more than 20 µM; that for `COc1ccccc1CNc1cc(-c2cccnc2)ncn1`, more than 20 µM; that for `Fc1ccc(Nc2ncnc3ccc(-c4ccoc4)cc23)cc1`, more than 20 µM.
For `N#CCCn1c(=O)c(CCc2ccccc2)nc2cnc(Nc3ccccc3)nc21`, the Potency is more than 4 µM.
`CN1CCN(c2ncc3nc(CCc4ccccc4)c(=O)n(Cc4ccc(F)cc4)c3n2)CC1`: the Potency is more than 20 µM.
In the case of `CCNc1ncc2nc(-c3ccc(Cl)cc3)c(=O)n(C[C@H]3CCCO3)c2n1` it was more than 4 µM; in that of `COc1ccc(CNc2cc(-c3cccc(NS(C)(=O)=O)c3)ncn2)c(OC)c1`, more than 20 µM; in that of `O=C(c1ccncc1)N1CCC[C@@]2(CCN(C(c3ccccc3)c3ccccc3)C2)C1`, more than 20 µM.
In the case of `Cc1nc2cnc(Oc3cccc(Cl)c3)nc2n(C2CC2)c1=O` it was more than 20 µM; in that of `COCC(=O)N1CCC2(CC1)CN(c1ccccc1)C2`, more than 20 µM.
In the case of `Cn1cccc1C(=O)N1CCC[C@@]2(CCN(C(=O)Nc3cccc(F)c3)C2)C1`, the Potency is more than 20 µM.
In the case of `COc1ccc(NC(=O)N2CC[C@@]3(CCCN(C(=O)c4ccncc4)C3)C2)cc1` it was more than 20 µM; in that of `O=C(c1cccc(F)c1)N1CCC2(CCCN(c3ccccc3)C2)CC1`, more than 20 µM; in that of `O=C(c1cccc(F)c1)N1CCC[C@@]2(CCN(c3ccccn3)C2)C1`, more than 20 µM.
In the case of `c1cncc(CNc2ncnc3ccc(-c4cccnc4)cc23)c1` it was more than 20 µM.
In the case of `Cc1nc2cnc(Oc3ccccc3)nc2n(C2CC2)c1=O` it was more than 20 µM.
Take `O=C(c1cccc(F)c1)N1CCC2(CC1)CCN(c1ccncc1)CC2`: the Potency is more than 20 µM.
The result for `COc1ccc(CNc2ncnc3ccc(-c4cccnc4)cc23)c(OC)c1` reads more than 20 µM.
Take `COc1ccccc1CN1CC2(CCN(C(=O)c3cnccn3)CC2)C1`: the Potency is more than 20 µM.
For `COc1ccccc1CNc1cc(-c2cccc(NS(C)(=O)=O)c2)ncn1`, the Potency was more than 20 µM.
With `COc1ccc(Oc2ncc3nc(-c4cccs4)c(=O)n(Cc4cccc(OC)c4)c3n2)cc1`, the Potency is more than 20 µM.
As to `COc1ccc(Oc2ncc3ncc(=O)n(C[C@H]4CCCO4)c3n2)cc1`, the Potency is more than 20 µM.
The result for `Cc1noc(C)c1-c1nccc(N(C)Cc2ccco2)n1` reads more than 20 µM.
In the case of `COCC(=O)N1CCC2(CCCN(C(c3ccccc3)c3ccccc3)C2)CC1` it was more than 20 µM; in that of `COc1cccc(Cn2c(=O)c(-c3cn(C)c4ccccc34)nc3cnc(N4CCNCC4)nc32)c1`, more than 20 µM.
Turning to `CC(C)CN1CC2(CCN(C(=O)c3csnn3)CC2)C1`, the Potency was more than 20 µM.
On to `O=C(c1cccc(F)c1)N1CCC2(CC1)CCN(c1ncccn1)CC2`, for which the Potency is more than 20 µM.
With `COCCn1c(=O)c(CCc2ccccc2)nc2cnc(N3CCOCC3)nc21`, the Potency is more than 20 µM.
Turning to `CN(C)c1ccc(-c2cncnc2N(C)Cc2ccco2)cc1`, the Potency was more than 20 µM.
In the case of `COc1ccc(-n2c(=O)c(-c3cc(F)cc(F)c3)nc3cnc(N(C)C)nc32)cc1` it was more than 20 µM; in that of `O=C(c1cc(C(F)(F)F)cc(C(F)(F)F)c1)N1CCC2(CCCN(c3ncccn3)C2)CC1`, more than 20 µM.
In the case of `O=c1c(-c2ccccc2)nc2cncnc2n1-c1ccccc1` it was more than 20 µM.
In the case of `COCCn1c(=O)c(-c2cccc(C#N)c2)nc2cnc(Oc3ccc(OC)cc3)nc21` it was more than 20 µM.
In the case of `O=c1cnc2cnc(N3CCNCC3)nc2n1CCc1ccccc1`, the Potency was more than 20 µM.
Take `CC(=O)NCCNc1nc(-c2cccnc2)nc2ccccc12`: the Potency is more than 20 µM.
In the case of `O=c1c(-c2ccccc2)nc2cnc(N3CCOCC3)nc2n1Cc1cccs1` it was more than 20 µM; in that of `O=C(Nc1ccccc1)N1CCCC2(CCN(C(=O)c3cnccn3)CC2)C1`, more than 20 µM.
With `O=C(c1cnccn1)N1CCC2(CC1)CCN(c1ncccn1)CC2`, the Potency is more than 20 µM.
In the case of `CN(C)C(=O)c1ccc(-c2nccc(NCc3ccccc3)n2)cc1` it was more than 20 µM.
As for `CN(C)c1ncc2nc(-c3ccc(F)cc3)c(=O)n(-c3ccccc3)c2n1`, the Potency is more than 20 µM.
The result for `CS(=O)(=O)Nc1cccc(-c2ccc3ncnc(Nc4ccc(F)cc4)c3c2)c1` reads more than 20 µM; that for `COc1cccc(Cn2c(=O)cnc3cnc(N(C)C)nc32)c1`, more than 20 µM; that for `Cc1cccc(CNc2ncnc3ccc(-c4ccccc4CN(C)C)cc23)c1`, more than 20 µM.
In the case of `N#Cc1ccc(CN2CCCC3(CCNCC3)C2)cc1` it was more than 20 µM.
In the case of `O=C(c1ccco1)N1CCC2(CC1)CN(c1ccccc1)C2` it was more than 20 µM; in that of `COc1ccccc1CN1CC[C@@]2(CCCN(C(=O)c3ccncc3)C2)C1`, more than 20 µM; in that of `N#Cc1cccc(-c2ccc3ncnc(NC4CCNCC4)c3c2)c1`, more than 20 µM.
Take `COCCn1c(=O)c(-c2cccs2)nc2cnc(OCc3ccccc3)nc21`: the Potency was more than 20 µM.
Turning to `O=c1c(-c2ccccc2)nc2cnc(N3CCNCC3)nc2n1Cc1ccc(F)cc1`, the Potency was more than 20 µM.
In the case of `CN(Cc1ccco1)c1cc(-c2ccccc2C(F)(F)F)ncn1` it was more than 20 µM; in that of `COc1ncc2nc(-c3ccc(Cl)cc3)c(=O)n(CCc3ccccc3)c2n1`, more than 20 µM; in that of `Cc1cccc(CNc2nc(-c3ccccc3CN(C)C)nc3ccccc23)c1`, more than 20 µM.
In the case of `O=C(Nc1ccccc1)N1CC[C@@]2(CCCN(C(=O)c3csnn3)C2)C1` it was more than 20 µM; in that of `CN(C)C(=O)c1ccc(-c2cncnc2NC2CCNCC2)cc1`, more than 20 µM; in that of `CC(C)CN1CC2(CCN(C(=O)c3cccc(F)c3)CC2)C1`, more than 20 µM.
`CN(C)C(=O)c1ccc(-c2cc(-n3ccnc3)ncn2)cc1`: the Potency is more than 20 µM.
In the case of `CN(C)c1cc(-c2cccc(NS(C)(=O)=O)c2)ncn1` it was more than 20 µM; in that of `COCCn1c(=O)c(C)nc2cnc(Oc3cccc(Cl)c3)nc21`, more than 4 µM.
Regarding `CCNc1ncc2nc(-c3cc(F)cc(F)c3)c(=O)n(CCOC)c2n1`, the Potency was more than 20 µM.
The result for `CN(C)C(=O)c1ccc(-c2nc(NCc3ccccc3)c3ccccc3n2)cc1` reads more than 20 µM.
In the case of `COc1ccc(-c2nc3cnc(N4CCOCC4)nc3n(CCC#N)c2=O)cc1` it was more than 20 µM.
